In ChEMBL document CHEMBL3988442, “University of Dundee, Small-Polar-MMV Screening Library” (2021):
Hit rate of the full screen: of about 66,000 compounds, about 960 (1.5%) showed an effect of 50% or more. The list comes from a sample in which strong results are over-represented; it also holds similar structures and randomly drawn compounds.

Tested on: Trypanosoma brucei
Test: Trypanosoma brucei 72 hour study
Assay type: functional, organism-based
Design: scale not given: in the data most compounds retested in dose-response had high values

Cn1cc(CN2CCc3onc(C(=O)N4CCCC4)c3C2)cn1.O=C(O)C(F)(F)F
Percent Effect (30.3 µM, […]): -19.54%

O=C(c1cscn1)N1C[C@H]2CCC[C@@]2(COCc2ccccn2)C1
Percent Effect (30.3 µM, […]): -7.729%

CN1CCN(CC(NCc2cccc(O)c2)c2ccccc2)CC1 (configuration not stated)
Percent Effect (30 µM, 30.03 µM): 100.4%

Cc1ccc(CNC(CN2CCN(C)CC2)c2ccccc2)cc1 (configuration not stated)
Percent Effect (30 µM, 30.03 µM): 0.9317%

CN1CCN(CC(NCc2ccc(F)c(F)c2)c2ccccc2)CC1 (configuration not stated)
Percent Effect (30 µM, 30.03 µM): -11.08%

Cc1cccc(CNC(CN2CCN(C)CC2)c2ccccc2)c1 (configuration not stated)
Percent Effect (30 µM, 30.03 µM): 38.01%

COc1cccc(CNC(CN2CCN(C)CC2)c2ccccc2)c1 (configuration not stated)
Percent Effect (30 µM, 30.03 µM): -23.58%

Cc1ccc(CNC(CN2CCN(C)CC2)c2ccccc2)cc1C (configuration not stated)
Percent Effect (30 µM, 30.03 µM): 57.4%

Cc1noc(C)c1CNCC1Cn2nncc2CO1.O=C(O)C(F)(F)F (configuration not stated)
Percent Effect (30.3 µM, […]): -105.3%

COCC1CN(C(=O)CS(C)(=O)=O)Cc2ncn(CC3CC3)c21 (configuration not stated)
Percent Effect (30.3 µM, […]): -30.37%

C1CCN(CCO[C@@H]2CC[C@H]3[C@H]2OCCN3CC2CCOCC2)C1.O=C(O)C(F)(F)F.O=C(O)C(F)(F)F
Percent Effect (30 µM, 30.03 µM): -27.36%

Cc1ncsc1-c1nnc(C2CCN(Cc3ccccc3F)CC2)o1
Percent Effect (30.3 µM, […]): -22.5%

CNCc1ccc([C@@H]2CN(C(C)=O)C[C@H]2C(=O)N(C)C)cc1.Cl
Percent Effect (30.3 µM, […]): -5.387%

CN(C)CCN1CCC2(CCN(C(=O)c3ccncc3)CC2)C1=O.O=C(O)C(F)(F)F.O=C(O)C(F)(F)F
Percent Effect (30.3 µM, […]): -21.17%

CN1CCOCC12CCN(Cc1ccoc1)CC2.O=C(O)C(F)(F)F.O=C(O)C(F)(F)F
Percent Effect (30.3 µM, […]): -44.43%

Cn1cc(-c2c(C#N)c(N)nc3c2CCc2[nH]ccc2-3)cn1
Percent Effect (30.3 µM, […]): 27.56%

COc1ncc(-c2c(C#N)c(N)nc3c2CCc2[nH]ccc2-3)cn1
Percent Effect (30.3 µM, […]): -6.46%

Cc1n[nH]c(C)c1-c1c(C#N)c(N)nc2c1CCc1[nH]ccc1-2
Percent Effect (30.3 µM, […]): 52.57%

CC(C)CN1C[C@H]2C[C@H](C(=O)N3CCCC3)[C@@H](C1)O2.O=C(O)C(F)(F)F
Percent Effect (30.3 µM, […]): -50.57%

CCc1ccc(-c2ncc3c(n2)N(C)CCN(CCN(C)C)C3=O)cc1
Percent Effect (30.3 µM, […]): 100.5%

COc1cccc(-c2ncc3c(n2)N(C)CCN(CCN(C)C)C3=O)c1
Percent Effect (30.3 µM, […]): 19.59%

CN(C)CCN1CCN(C)c2nc(-c3ccccc3)ncc2C1=O
Percent Effect (30.3 µM, […]): 17.36%

Cl.O=C(O)[C@@H]1CCCN1c1nccc(Nc2ccccc2)n1
Percent Effect (30.3 µM, […]): -31.15% | Percent Effect (10 mM, 10 mM as filed; unlikely as a test dose): -16.56%

Cc1cc(F)ccc1-n1cc(O)c(C(=O)NCC2(O)CCC2)n1
Percent Effect (30 µM, 30.03 µM): -18.18%

CCN(CC1CCOC1)C(=O)Cn1nnn(-c2cccs2)c1=O (configuration not stated)
Percent Effect (30 µM, 30.03 µM): -61.65%

O=C(Cn1nnn(-c2cccs2)c1=O)NCC1CCOC1 (configuration not stated)
Percent Effect (30 µM, 30.03 µM): 53.07%

O=C(Cn1nnn(-c2cccs2)c1=O)N(CC1CCOC1)C1CC1 (configuration not stated)
Percent Effect (30 µM, 30.03 µM): -28.27%

c1ccc(-c2nc(CNCCn3cccn3)cs2)cc1
Percent Effect (30 µM, 30.03 µM): -63.26%

c1ccc(Cc2nc(CNCCn3cccn3)cs2)cc1
Percent Effect (30.3 µM, […]): 100.2%

CC(Cn1cccn1)NCc1csc(COc2ccccc2)n1 (configuration not stated)
Percent Effect (30.3 µM, […]): 63.51%

CC(Cn1cccn1)NCc1csc(COc2ccc(F)cc2)n1 (configuration not stated)
Percent Effect (30.3 µM, […]): 4.13%

CC(Cn1cccn1)NCc1csc(Cc2ccccc2)n1 (configuration not stated)
Percent Effect (30.3 µM, […]): 32.28%

Clc1ccc(Cc2nc(CNCCn3cccn3)cs2)cc1
Percent Effect (30.3 µM, […]): 19.22%

Cc1cnn(CCNCc2csc(COc3ccccc3)n2)c1
Percent Effect (30.3 µM, […]): 54.15%

Cc1cnn(CCCNCc2csc(COc3ccccc3)n2)c1
Percent Effect (30.3 µM, […]): 10.81%

c1ccc(OCc2nc(CNCCn3cccn3)cs2)cc1
Percent Effect (30.3 µM, […]): -9.773%

CCS(=O)(=O)N1C[C@H]2C[C@H](C(=O)N(C)C)[C@@H](C1)O2
Percent Effect (30 µM, 30.03 µM): 9.915%

O=C(NCC(=O)N1CCN(c2ccccc2)CC1)c1sccc1C1CC1
Percent Effect (30 µM, 30.03 µM): 8.848%

CCC(=O)N1CCN(CCn2cccn2)c2ncccc2C1.O=C(O)C(F)(F)F
Percent Effect (30.3 µM, […]): -68.7%

N#Cc1ccc(C(=O)N2CC[C@H]3[C@H]2CCN3CC2CC2)cc1.O=C(O)C(F)(F)F
Percent Effect (30.3 µM, […]): -8.518%

Cc1ccccc1-c1cncc(C2CCN(S(=O)(=O)N(C)C)CC2)n1
Percent Effect (30.3 µM, […]): 23.75%

CCC(=O)N1CCCN(Cc2cc(F)cc(Br)c2)CC1
Percent Effect (30 µM, 30.03 µM): -27.39%

CN1C[C@H]2CC[C@@H]1CN(C(=O)COCc1nc3cc(F)ccc3[nH]1)C2
Percent Effect (30 µM, 30.03 µM): -9.559%

CC(C)(C)n1ncc2c1CCCC2NCc1ccsc1 (configuration not stated)
Percent Effect (30 µM, 30.03 µM): -15.69%

O=C(NCc1cnc2n1CCN(Cc1nccs1)CC2)C1CCC1.O=C(O)C(F)(F)F
Percent Effect (30.3 µM, […]): -21.25%

COCC(=O)N1CCC2(CC1)CN(CC1CC1)c1ccc(F)cc12
Percent Effect (30.3 µM, […]): 19.77%
